This is a sample that favours compounds with a hit; in the whole collection about 3.7% have one here.
TMEM16A inh – blocks the mouse calcium-activated chloride channel TMEM16A; Q8BHY3; HEK293 TMEM16A/YFP iodide influx fluorescence, ionomycin; normalized B-score (activity score, 25-100; higher = stronger inhibition) at 10 µM; hit rate 1.2% among 310,000; AID 588511;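 active means ratio plate-corrected score three or more library SD toward inhibition, starting fluorescence score within five deviations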;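 further: score derived from kinetic fluorescence span divided by baseline fluorescence per well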
GPR7 antagonist – human neuropeptides B/W receptor 1 antagonism; hit rate 1.1% among 290,000; inhibition, % at 4.4 µM; GPR7-expressing cells, fluorescence antagonist assay; P48145; in the data active means inhibition above about 16%, passing the limit was not always enough;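 further: cells stimulated with the agonist NPW; 0% = agonist with vehicle and 100% = vehicle without agonist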
Target sequence (P48145 whole entry, looked up): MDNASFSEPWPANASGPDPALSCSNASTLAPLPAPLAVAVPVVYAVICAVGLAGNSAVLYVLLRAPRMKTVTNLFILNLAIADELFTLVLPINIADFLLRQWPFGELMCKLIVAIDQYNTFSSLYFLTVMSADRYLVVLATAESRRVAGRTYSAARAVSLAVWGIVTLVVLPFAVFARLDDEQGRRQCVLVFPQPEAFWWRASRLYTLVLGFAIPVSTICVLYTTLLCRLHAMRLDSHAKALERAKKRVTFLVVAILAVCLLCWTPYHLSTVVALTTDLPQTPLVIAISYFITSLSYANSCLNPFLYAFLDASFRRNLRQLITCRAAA
CHT inh – inhibits the human high affinity choline transporter. hit rate 0.86% among 310,000. CHT-expressing cells, membrane potential dye, choline response; hits give low values. B-score at 10 µM;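 active means B-score over 3 SD under the library average, and starting fluorescence ratio not unusually high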;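 further: choline stimulus applied at its EC90 after an EC20 pre-addition; B-score computed on integrated fluorescence ratio after choline addition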
TMEM16A act – mouse TMEM16A channel activation, primary screen | B-score at 10 µM | hit rate 0.3% among 340,000 | HEK293 TMEM16A/YFP-H148Q/I152L, iodide quench fluorescence; hits give low values;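 active means fluorescence-ratio B-score plate-corrected deviation score at least 3 library SD below zero, with starting fluorescence score within 5 deviations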;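 further: channel opened by trigger with iodide after compound preincubation; score built on the fluorescence ratio of max minus min over baseline; more negative score means more quench and so TMEM16A activation or potentiation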
CHT PAM – allosteric activators of human choline transporter CHT; CHT-expressing cells, membrane potential dye, choline EC20; hits give high values; LV-AA mutant CHT in HEK293 cells; Q9GZV3; hit rate 0.49% among 310,000; B-score at 10 µM;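 active means initial fluorescence not abnormally high and integrated response B-score, plate-corrected, over 3 SD above library mean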
Kir21 block – inhibitors of mouse Kir2.1 inward-rectifier potassium channel. P35561. HEK293-Kir2.1, FluxOR thallium flux fluorescence; hits give low values. B-score at 10 µM. hit rate 0.85% among 310,000. AID 1672;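 active means fluorescence ratio B-score at or below minus 3 SD of library scores, with starting-brightness B-score within 2 SD, cut at about -4.2 in these data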;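 further: channel flux triggered by added potassium and thallium sulfate stimulus; B-score of peak minus minimum fluorescence over baseline after thallium stimulus; more negative B-score means stronger Kir2.1 block with less thallium influx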
CHT act confirm – human CHT activation, confirmatory screen; shares compounds with CHT PAM; CHT-expressing cells, membrane potential dye fluorescence (FDSS); % of choline EC20–EC90 response window; HEK293 expressing CHT LV-AA mutant; choline added at its EC20; activation, % at 10 µM; hit rate 91% among 2,500; AID 504833;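 active means primary screen active, with duplicate mean activation above negative control mean plus 3 SD, cut at about 11% in these data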
HEK293 MP dye – counter-screen for CHT activators: effect in parental HEK293 cells; shares compounds with CHT PAM; membrane potential dye fluorescence (FDSS); measured after EC20 choline addition; ratio readout change at 10 µM, hits read low; hit rate 62% among 2,500; AID 623908;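 active means duplicate-averaged ratio beyond 3 SD from buffer wells, up or down, though filed actives are nearly all decreases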
The depositor's hits bear a star; i = inactive; . = no result given.

SMILES	TMEM16A inh	GPR7 antagonist	CHT inh	TMEM16A act	CHT PAM	Kir21 block	CHT act confirm	HEK293 MP dye
CCCc1cc(=O)oc2cc(OCC(=O)NCCCn3ccnc3)ccc12	i	-2.0	i	i	i	-1.24	51.7*	-30.9*
CCOc1ncccc1C(=O)Nc1ccc2c(C)cc(=O)oc2c1	i	-12.1	i	i	i	0.08	.	.
COc1ccc(C)cc1NC(=O)CN(C)S(=O)(=O)c1ccc2c(c1)CC(C)N2C(C)=O (stereo unspecified)	i	-5.9	i	i	i	0.3	.	.
CCCCCCCC[n+]1c(C)n(-c2ccccc2)c2ccc(NC(C)=O)cc21	i	2.9	i	i	10.1*	-0.09	78.2*	-32.7*
Nc1ccccc1S(=O)(=O)C(F)F	i	4.4	i	i	i	1.46	.	.
CCOc1ccc(C(=O)OCC(=O)Nc2cccnc2Cl)cc1OCC	.	.	.	i	.	.	.	.
Cc1cccn2c(=O)c3cc(C(=O)NC4CCCCC4)c(=N)n(Cc4ccccc4)c3nc12	i	-4.2	i	i	i	1.13	.	.
Cc1cc(NC(=O)CCC(=O)N(Cc2ccco2)C2(C(=O)NC3CCCCC3)CCCC(C)C2)no1 (stereo unspecified)	i	10.8	i	i	i	1.43	18.6*	i
c1ccc2[nH]c(NCCCN3CCOCC3)nc2c1	i	1.0	i	i	6.35*	3.27	38.4*	-33.2*
CCCc1nnc(NC(=O)C2CCN(C(=O)C3CC(=O)N(c4ccc(C)cc4)C3)CC2)s1 (stereo unspecified)	i	3.9	i	i	i	1.76	.	.
Cc1ccn2cc(-c3ccc(NC(=O)c4ccco4)cc3)nc2c1	i	-10.4	i	i	i	0.21	.	.
O=C(c1cccc(C(F)(F)F)c1)C1CCCN(Cc2cccn2-c2ccccn2)C1 (stereo unspecified)	i	18.9	i	i	12.1*	-0.39	-5.3	i
CC(C)NC(=O)C1COc2ccccc2O1 (stereo unspecified)	i	-3.7	i	i	i	0.06	.	.
COC(=O)c1ccc2c(=O)n(CCN3CCOCC3)c(=S)[nH]c2c1	i	2.1	i	i	i	-0.06	.	.
CCOc1ccccc1-n1c(SCC(=O)Nc2nccs2)nnc1-c1ccoc1C	i	15.4	i	i	i	0.53	2.8	i
O=C1c2ccccc2C(=O)N1CSc1nnc2c3ccccc3n(CCc3ccccc3)c2n1	i	-2.3	i	i	i	-2.66	.	.
O=C(Nc1ccc2nc(SCc3ccc(Cl)cc3)sc2c1)c1ccccc1C(=O)N1CCOCC1	i	2.0	i	i	i	0.08	46.3*	i
c1ccc(C[n+]2ccc3ccccc3c2)cc1	i	.	i	i	6.31*	-0.27	42.7*	-48.2*
O=C(Nc1nnc(-c2cccs2)s1)c1cccc(F)c1	i	-1.6	i	i	i	-1.87	.	.
CC(C)(C)Nc1c2ccccc2nc2ccccc12	i	-3.9	i	i	i	-4.52*	36.9*	-57.5*
CCN(CC)Cc1cc(Nc2c3ccccc3nc3c4ccccc4n(C)c23)cc(CN(CC)CC)c1O	.	.	.	i	.	.	.	.
O=C(NCCc1ccccc1)c1coc(=O)c(Br)c1	i	-7.5	i	.	i	-1.21	.	.
CCN1CCN(c2cc3c(cc2F)c(=O)c(C(=O)O)cn3C2CC2)CC1	i	-9.8	i	i	8.72*	0.15	54.0*	-58*
O=S(=O)(NCCc1csc(-c2cccnc2)n1)c1cccc(F)c1	i	-5.4	i	i	i	-1.21	.	.
Cn1c(=O)c2c(nc(SCCN3CCCCC3)n2Cc2ccccc2)n(C)c1=O	i	-6.6	i	i	i	-1.03	46.3*	-59.3*
SMILES	TMEM16A inh	GPR7 antagonist	CHT inh	TMEM16A act	CHT PAM	Kir21 block	CHT act confirm	HEK293 MP dye
O=C(CSC(=S)N1CCCC1)NCC(=O)Nc1ccc(F)c(F)c1	i	7.0	i	i	i	2.24	.	.
O=C1CC(=O)Nc2cc(S(=O)(=O)N3CCN(c4ccc([N+](=O)[O-])cc4)CC3)ccc2N1	i	4.0	i	i	i	0.11	.	.
CCOC(=O)c1cc(-c2ccncc2)nc2c1c(C)nn2-c1ccccn1	i	10.6	i	i	7.68*	0.61	30.0*	-20.1*
COc1ccc(CC(=O)OCC(=O)NCc2ccco2)cc1	i	.	i	i	7*	0.54	-5.5	i
CN1CCN(Cc2nc3c(c(=O)n(C)c(=O)n3C)n2CCCc2ccccc2)CC1	i	3.0	i	i	7.99*	-0.91	48.0*	-36.3*
CC(=O)N1CCn2c3c(c4cc(C)ccc42)CCCC31 (stereo unspecified)	i	20.6	i	i	i	1.61	.	.
CCn1c(C)[n+](CCOCC[n+]2c(C)n(CC)c3cc(Cl)c(Cl)cc32)c2cc(Cl)c(Cl)cc21	i	1.9	i	i	6.69*	.	30.9*	-48.6*
CC(C)(C)CC(C)(C)c1ccc(O)c(CN2CCN(CCC#N)CC2)c1	i	-0.7	i	i	i	-0.82	.	.
COc1ccc(-c2c[n+](CC(=O)c3cccs3)c3n2CCC3)cc1	i	-14.9	i	i	i	1.15	44.2*	-30.8*
CCOc1ccc(S(=O)(=O)Nc2cccc(C(=O)NCCCn3ccnc3)c2)cc1	.	.	.	i	.	.	.	.
O=C(CC12CC3CC(CC(C3)C1)C2)NC(=S)Nc1ccc(CN2CCOCC2)cc1	i	-8.3	i	i	i	0.55	.	.
CC(C)CCN1C(Nc2ccccc2)=NC[C@@H]1Cc1ccccc1	i	19.1	i	i	6.97*	-1.73	20.9*	i
CC[n+]1c(/C=C(\C)SC)sc2ccccc21	i	-4.6	i	i	7.35*	1.82	58.3*	-24.8*
O=C(CCc1ccccc1)NNC(=O)c1ccc(Cl)cc1	i	-12.6	i	i	i	-0.75	.	.
Cn1c(=O)n(C)c2cc(/C=N/n3cnnc3)ccc21	i	-6.4	i	i	8.75*	-0.08	69.8*	-68.6*
Cc1cc2nc3n(c2cc1C)CCCN3	i	-10.8	i	i	i	0.8	.	.
COc1ccc(C(=O)N2CCC3(CC2)NCCc2[nH]cnc23)cc1	i	1.4	i	i	i	0.7	.	.
CC(C)N1CCN(Cc2ccncc2)CC1CCO (stereo unspecified)	i	-10.5	i	i	i	0.01	.	.

Compound activity as filed in PubChem.
